Tg IFNy HTS: blocks Toxoplasma gondii growth in the presence of IFN-gamma | activity change, negative = inhibition, % (concentration not given with the values) | actives 3.8% (n = 69,000) | Toxoplasma gondii growth in IFN-gamma-treated host cells; active compounds read low; in the data active = activity change below about -70%, passing the limit was not always enough;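 note: host cells are HeLa cells infected with Toxoplasma gondii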
* hit, by the source's call; ! = repeats disagree. The sample as a whole holds a higher share of hits than the screen did.

SMILES | Tg IFNy HTS
c1ccc(CC2CCN(Cc3cc4n(n3)CCCNC4)C2)cc1 (centres undefined) | -1
CC(C)Oc1ccc(CNS(=O)(=O)c2cc3c4c(c2)CCN4C(=O)CC3)cc1 | 23
CCc1cnc(N2[C@H](C#N)[C@H](c3ccc(C#Cc4ccccc4F)cc3)[C@H]2CO)s1 | -55
Cc1ccc(-c2nnc(-c3nc(N(C)Cc4ccccc4)c4ccccc4n3)o2)cc1 | -26
Nc1c2c(nc3ccccc13)CCCC2 | -16
CN1CCC2(COCCN(S(=O)(=O)c3ccc(F)cc3)C2)C1 (centres undefined) | 92
CN1CCC(n2cc(-c3ccnc(N)c3)c(-c3cccc(F)c3)n2)CC1 | -97*
COc1cccc(COC2CN(CCc3ccccc3)C(=O)CN(C(=O)c3csc(C)n3)C2)c1 (centres undefined) | -9
CCOc1ccc(CCCC(=O)N2CCCC2c2nonc2C)cc1C (centres undefined) | -1
CC1(C)C2CCC1(CS(=O)(=O)O)C(=O)/C2=C\c1ccc(/C=C2/C(=O)C3(CS(=O)(=O)O)CCC2C3(C)C)cc1 | -68
O=C(Cn1ncc2c(N3CCCC3)ncnc21)Nc1ccc(OC(F)(F)F)cc1 | 0
FC(F)(F)CCCN1CCOC(CCCc2ccccc2)C1 (centres undefined) | -3
COc1ccc(Oc2cccc(Oc3ccc(OC)cc3)c2C#N)cc1 | -2
CCOC(=O)c1nc(NCCCN2CCN(Cc3ccccc3)CC2)c2ccccc2n1 | 2
CC(C)NC(=O)N1CCC2(CC1)CC1(CCN(c3ncccn3)CC1)C(=O)N2C | 3
Cc1ccc(Nc2nc(C(=O)NC(C)C)nc3ccccc23)cc1 | -79*
Oc1cccc(Nc2ncnc3ccccc23)c1 | -10
COc1ccc(Nc2nc(-c3nnc(-c4ccc(C)cc4)o3)nc3ccccc23)cc1Cl | 277
OCCOc1cccc(CN2C[C@H]3C[C@H](O)[C@@H](O)C[C@H]3C2)c1 | 6
OC(CCN1CCCC1)(c1ccccc1)C1CCCCC1 (centres undefined) | -42
Cc1c(Nc2nc3nonc3nc2Nc2cccc(Cl)c2)c(=O)n(-c2ccccc2)n1C | -24
O=C(NCc1ccccc1C(F)(F)F)C1CC12CCN(C(=O)C13CC4CC(CC(C4)C1)C3)CC2 (centres undefined) | 3
CCOCC1c2c(ncn2C(C)C)CCN1C(=O)C1CC1 (centres undefined) | -14
CNC(=O)c1ccc(CNC(=O)Cc2c(C)[nH]c3c(C)ccc(C)c23)o1 | 5
CCOC(=O)c1nc(NCCOC)c2ccccc2n1 | 104
SMILES | Tg IFNy HTS
COc1cc(NC(=O)Nc2ccc(-c3nc(-c4ccccc4)co3)cc2)cc(OC)c1OC | -88*
CN1C(=O)CCc2cc(NS(=O)(=O)c3ccc(Br)s3)ccc21 | -97*
O=C(NCCOc1ccccc1F)C(=O)N1CCCC1 | 2
CCc1ccc(CNC(=O)c2c(O)c3cccnc3n(-c3cccc(OC)c3)c2=O)cc1 | -14
O=c1[nH]c(=O)n([C@H]2CC(O)[C@@H](CO)O2)cc1C(F)(F)F (some centres undefined) | -50
COc1cccc(NC(=O)c2nc(Nc3ccccc3)c3ccccc3n2)c1 | -76*
Cn1c2c(c3cc(-c4cccc5c4CCNC5)ccc31)CCCC2=O | -81*
Cc1c(C(=O)N2CCC(C)CC2)oc2ccc3c(c12)C(O)CC1(CCCCC1)O3 (centres undefined) | -100*
Cc1cc(C)n(Cc2nc(-c3ccc(NC(=O)c4ccccc4)cc3)oc2C)n1 | 1
CCCNC(=O)c1cc2c(c(-c3cccc(-c4cc5ccccc5o4)c3)n1)[C@H](CCO)N(C(=O)NC(C)C)C2 | -71*
O=c1[nH]c(O)c(N=Nc2ccc(S(=O)(=O)N3CCCC3)cc2)c(=O)[nH]1 | -74*
Cn1cc(CN2CCC(F)(F)C3(CCN(c4cccnc4)C3)C2)cn1 (centres undefined) | -37
COc1ccc2[nH]cc(C(=O)CCl)c2c1 | -26
Cc1nc(CO[C@H]2CN(C(C)C)[C@H]3COC[C@@H]23)cs1 | -31
COc1cccc(CC(=O)Nc2ccc(-c3nc(Cn4nc(C)cc4C)c(C)o3)cc2)c1 | -85*
COc1cccc(C(=O)NCCC(=O)N2[C@@H]3CC[C@H]2CN(C)C(=O)C3)c1 | -46
CCO[C@H]1CCN(C(=O)c2cnc(C)cn2)[C@H]1Cc1ccccc1 | 3
Cn1nc(C(F)(F)F)c(-c2ccc(Br)cc2)c1NC(=O)C1CCC1C(=O)O (centres undefined) | -10
Cc1oc(-c2cc(F)cc(F)c2)nc1COc1ccc(CC(N)=O)cc1 | 7
CCNC(=O)[C@@H]1C[C@H](N)CN1C(=O)CCc1ccc(C)c(C)c1 | 75
COc1ccc(-c2cc(C)nc(C3CCNCC3)n2)cc1 | -40
Cc1nc(-c2cccc(NC(=O)CN3CCCN(c4ccccn4)CC3)c2)cs1 | 6
OCCNc1cc(-c2ncccn2)c2cc[nH]c2n1 | 4
COc1cccc(-c2nc(Cn3ccn4nc(-c5cccs5)cc4c3=O)c(C)o2)c1OC | -97*
COC1CCN(S(=O)(=O)N2CCCC2c2ccc(F)cc2)CC1 (centres undefined) | -44
SMILES | Tg IFNy HTS
COc1ccc2cnc(C3CCN(CC(=O)c4cnc(C)cn4)CC3)cc2c1C | 80
Cc1ccccc1-n1cc(-c2ccnc(NC3CCNCC3)n2)cn1 | -26
CCC(C)NC(=O)c1nc(Nc2cccc(C)c2)c2ccccc2n1 (centres undefined) | -50
COc1cc(NC(=O)Nc2ccnn2C)cc(OC)c1 | -8
Cc1cc(-c2cc(=O)n(CC(=O)NC3CCCCCC3)nc2C(C)C)on1 | 1
CC1CCCN(C(=O)c2nc(-c3cccc(F)c3)n3c2CCCCC3)C1 (centres undefined) | 3
Cc1nn(C)c(C)c1CC(C)NC(=O)c1ccc(Cl)c(N2CCCCC2)c1 (centres undefined) | 1
CCC(CN1CCOCC1)NC(=O)Cc1coc2cc(C)cc(C)c12 (centres undefined) | -82*
Cc1cc(C(C)(C)CC(C)(C)C)ccc1OCCOCC[N+](C)(C)Cc1ccccc1 | -85*
COc1cccc(-c2cc(C(=O)N3CCN4CCN(C)CC4C3)[nH]n2)c1 (centres undefined) | -5
Cc1ccc(S(=O)(=O)Nc2ccc3c(c2)CCC(=O)N3C)cc1Cl | -39
O=C(O)CCc1ccc(-c2cccs2)[nH]1 | 30
O=C1COC2(CCN(C(=O)c3ccc[nH]3)CC2)CN1CC1CC1 | 1
CCCCN1CCC(O)(c2cnc(OC)nc2OC)CC1 | -22
Cn1nnc2c1C(COCC1CC1)CN(C(=O)CS(C)(=O)=O)C2 (centres undefined) | -4
Cn1cc(-c2ccc(C(=O)N3CCCCC3CCn3cccn3)cn2)cn1 (centres undefined) | -5
O=C(NCc1nnc2n1CCCC2)c1cccc(C2CCNC2)c1 (centres undefined) | 5
Cc1ccc(-c2cc(NC3CCCC3)nc3[nH]ccc23)c(N)n1 | -3
O=C(C[C@@H]1CC[C@H]2[C@@H](COC[C@H](O)CN2C(=O)c2ccncc2)O1)Nc1ccc(-c2ccccc2)cc1 | -43
O=C(Cc1ccccc1)NO | -36
CNC(=O)c1ccc(-c2nc(CN3CCN(c4ccccc4)CC3)c(C)o2)cc1 | 23
O=C1CCc2cc(S(=O)(=O)NCCC(c3ccccc3)c3ccccc3)cc3c2N1CCC3 | -31
CSc1ccc(C(=O)C2CCCN(S(=O)(=O)c3ccccc3)C2)cc1 (centres undefined) | -30
O=c1[nH]c(NC2CCN(Cc3nnnn3Cc3ccccc3)CC2)nc2c1CCCC2 | -16
Cn1cc(N2C(=O)CC3C2CCN3C(=O)Cc2cccc(F)c2)cn1 (centres undefined) | 6
COc1ccccc1NC(=O)c1ccc2nsnc2c1 | 70
Cc1csc(NC(=O)CN2CCC(c3ccc(F)cc3)CC2)n1 | 9
O=C(Nc1ccc(OC(F)(F)F)cc1)OCc1ccc(C#Cc2ccccc2)s1 | -83*
c1cnc(N2CCc3onc(COc4cccnc4)c3C2)nc1 | -44
c1ccn2ncc(CNc3nc(C4CCCC4)nc4c3CNC4)c2c1 | 14

High-throughput results: PubChem, Broad Institute
